Source: PubChem BioAssay

The compounds below were run against PEG-3 (UniProt Q6IN02) (assay: inhibition of PEG-3 promoter-driven reporter – cell-based, HeLa, luciferase, CREF/GAPDH counter-screen panel, dose response (AID 624167)). Settings: CREF/GAPDH counter-screens; HeLa PEG-Prom luciferase reporter, overnight, run 2, dose range 1, at 100 µM (top of the series) unless noted.
Chain of PEG-3 (Q6IN02 whole entry, looked up): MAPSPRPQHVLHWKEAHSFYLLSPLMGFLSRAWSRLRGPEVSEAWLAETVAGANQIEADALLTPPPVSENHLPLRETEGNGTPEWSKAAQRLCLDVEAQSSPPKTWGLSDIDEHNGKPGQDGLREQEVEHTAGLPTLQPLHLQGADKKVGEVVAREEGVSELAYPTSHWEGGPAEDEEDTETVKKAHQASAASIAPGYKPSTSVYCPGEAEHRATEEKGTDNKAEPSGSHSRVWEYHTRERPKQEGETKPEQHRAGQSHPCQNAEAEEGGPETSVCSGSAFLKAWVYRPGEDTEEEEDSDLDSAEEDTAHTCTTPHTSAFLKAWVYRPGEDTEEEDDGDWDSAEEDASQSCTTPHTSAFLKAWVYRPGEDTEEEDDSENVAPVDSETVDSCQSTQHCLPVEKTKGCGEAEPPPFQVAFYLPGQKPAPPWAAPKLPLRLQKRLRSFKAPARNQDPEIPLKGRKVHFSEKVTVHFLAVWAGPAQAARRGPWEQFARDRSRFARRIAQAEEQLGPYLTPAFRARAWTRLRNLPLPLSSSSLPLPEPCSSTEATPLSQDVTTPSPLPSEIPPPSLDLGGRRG
Work on `CCN1CCN(C(c2ccc(C(F)(F)F)cc2)c2ccc3cccnc3c2O)CC1` (stereo unspecified) yielded an inhibition of 99.4%. For `CC(C)(c1ccccc1)c1ccc(OCC(O)CNC2CCN(Cc3ccccc3)CC2)cc1` (stereo unspecified), the inhibition was 98.9%. `Nc1nonc1-n1nnc(C(=O)N/N=C/c2cc(Br)ccc2O)c1CNc1ccccc1` gave an inhibition of 81.9%. `CCOc1ccc(C(=O)O/N=C(\N)c2ccccn2)cc1` showed an inhibition of 98.8%. With `COc1cccc2sc(N(CCCN(C)C)C(=O)C(c3ccccc3)c3ccccc3)nc12` the inhibition was 95.1%. Work on `O=C(O)c1cccc(COc2ccc3c(c2)CCC3)c1` yielded an inhibition of 99.1%. `C=CCc1cccc(/C=N/NC(=O)C(C)Nc2cccc(C)c2)c1O` (stereo unspecified) showed an inhibition of 62%. For `O=C1c2ccccc2S(=O)(=O)N1Cc1nc2ccccc2s1`, the inhibition was 83.4%. In the case of `C/C(=N\NC(=O)c1c(C)nc2ccccn12)c1ccc(O)cc1O`, the inhibition was 48.1%. Work on `Cc1ccc2oc(/N=C(\N)NC(=O)C(C)(C)C)nc2c1` yielded an inhibition of 94.5%. For `O=C(/C=C/c1ccccc1)NC(NC(=S)Nc1cccc(Cl)c1)C(Cl)(Cl)Cl` (stereo unspecified), the inhibition was 99.4%. Compound `CCN1C(=O)C(=Cc2cccc(OC)c2Oc2ccc([N+](=O)[O-])cc2[N+](=O)[O-])SC1=S` has an inhibition of 46.1%. Work on `CCC(=O)NC(c1ccc(C)cc1)c1ccc2cccnc2c1O` (stereo unspecified) yielded an inhibition of 50.5%. For `O=C(CCn1cnc(-c2ccccc2)c1-c1ccccc1)N/N=C/c1ccccc1O`, the inhibition was 101%. In the case of `CC(C)c1ccc(-c2nc3ccccc3s2)cc1`, the inhibition was 99.1%. `Cc1cc(C=C2C(=O)c3ccccc3C2=O)c(C)n1-c1ccccc1` was tested, and the inhibition was 80.6%. Work on `COc1ccc(C(O)(CC(C)C)C(CN2CCOCC2)c2ccccc2)cc1` (stereo unspecified) yielded an inhibition of 100%. `O=C1/C(=C\c2cccc(O)c2O)SC(=S)N1Cc1ccccc1` gave an inhibition of 101%. `CCN(CC)c1ccc2nc3ccc(N)cc3[n+](-c3ccccc3)c2c1` was tested, and the inhibition was 102%. In the case of `O=C(N/N=C\c1c(O)ccc2ccccc12)c1ccc(Cn2cccn2)o1`, the inhibition was 75.1%. `O=C(/C=C/Nc1ccccc1Br)c1ccccn1` was tested, and the inhibition was 99.5%. `CNC[C@H](CC1CCCCC1)NC[C@H](NCCC1CCCC1)[C@H](C)O` showed an inhibition of 99.9%. With `CCCC(=O)NC(c1ccc(N(C)C)cc1)c1ccc2cccnc2c1O` (stereo unspecified) the inhibition was 78.2% [run 2, dose range 1, at 50 µM]. Compound `C=C(C)Cn1c(SCC(=O)N/N=C/c2c(O)ccc3ccccc23)nc2ccccc2c1=O` has an inhibition of 7.84%. For `O=C(N/N=C\c1c(O)ccc2ccccc12)c1cncc(Br)c1`, the inhibition was 79.4%. With `COc1cc(/C=C/C(=O)N2CCC=CC2=O)cc(OC)c1OC` the inhibition was 96.1%. Work on `COc1ccc(C(NC(C)=O)c2ccc3cccnc3c2O)c(OC)c1` (stereo unspecified) yielded an inhibition of 59.9%. `COc1cc(/C=C/c2ccc3cccc(O)c3n2)c(Br)cc1O` showed an inhibition of 96.1%. For `COC(=O)Cc1[nH]n(-c2nc3ccccc3s2)c(=O)c1C(C)=Nc1ccc(C)cc1`, the inhibition was 83.8%. `Cc1cc(C)c2nc(NNC(=O)c3ccc(S(=O)(=O)N4CC(C)CC(C)C4)cc3)sc2c1` (stereo unspecified) was tested, and the inhibition was 101%. `Cc1cc(C(=O)COC(=O)C2=COCCO2)c(C)n1-c1ccccc1` showed an inhibition of 101%.

These compounds were tested on Rat fibroblasts (CREF) in the same assay as above. Settings: CREF/GAPDH counter-screens; run 1, dose range 1, at 100 µM (top of the series).
Compound `Nc1nonc1-n1nnc(C(=O)N/N=C/c2cc(Br)ccc2O)c1CNc1ccccc1` has an inhibition of 54.5%. `CCOc1ccc(C(=O)O/N=C(\N)c2ccccn2)cc1` gave an inhibition of 97.8%. `O=C(O)c1cccc(COc2ccc3c(c2)CCC3)c1` showed an inhibition of 91.1%. In the case of `C=CCc1cccc(/C=N/NC(=O)C(C)Nc2cccc(C)c2)c1O` (stereo unspecified), the inhibition was 39.7%. `C/C(=N\NC(=O)c1c(C)nc2ccccn12)c1ccc(O)cc1O` was tested, and the inhibition was 49.2%. Compound `Cc1ccc2oc(/N=C(\N)NC(=O)C(C)(C)C)nc2c1` has an inhibition of 82.5%. `CCC(=O)NC(c1ccc(C)cc1)c1ccc2cccnc2c1O` (stereo unspecified) was tested, and the inhibition was 16.7%. `O=C(CCn1cnc(-c2ccccc2)c1-c1ccccc1)N/N=C/c1ccccc1O` showed an inhibition of 86.7%. `O=C(N/N=C\c1c(O)ccc2ccccc12)c1ccc(Cn2cccn2)o1` was tested, and the inhibition was 51.2%. `O=C(/C=C/Nc1ccccc1Br)c1ccccn1` showed an inhibition of 97.6%. Work on `CCCC(=O)NC(c1ccc(N(C)C)cc1)c1ccc2cccnc2c1O` (stereo unspecified) yielded an inhibition of 42.3%. For `O=C(N/N=C\c1c(O)ccc2ccccc12)c1cncc(Br)c1`, the inhibition was 78.3%. `COc1ccc(C(NC(C)=O)c2ccc3cccnc3c2O)c(OC)c1` (stereo unspecified) showed an inhibition of -4.86%. `COC(=O)Cc1[nH]n(-c2nc3ccccc3s2)c(=O)c1C(C)=Nc1ccc(C)cc1` was tested, and the inhibition was 78.5%. Compound `Cc1cc(C)c2nc(NNC(=O)c3ccc(S(=O)(=O)N4CC(C)CC(C)C4)cc3)sc2c1` (stereo unspecified) has an inhibition of 92.9%.

What follows are compounds tested on Rat fibroblasts (CREF) in the same assay as above. Settings: CREF/GAPDH counter-screens; run 2, dose range 1, at 100 µM (top of the series).
`Nc1nonc1-n1nnc(C(=O)N/N=C/c2cc(Br)ccc2O)c1CNc1ccccc1` gave an inhibition of 59.3%. Work on `CCOc1ccc(C(=O)O/N=C(\N)c2ccccn2)cc1` yielded an inhibition of 98.6%. With `O=C(O)c1cccc(COc2ccc3c(c2)CCC3)c1` the inhibition was 89.3%. `C=CCc1cccc(/C=N/NC(=O)C(C)Nc2cccc(C)c2)c1O` (stereo unspecified) showed an inhibition of 47.8%. Compound `C/C(=N\NC(=O)c1c(C)nc2ccccn12)c1ccc(O)cc1O` has an inhibition of 56.5%. `Cc1ccc2oc(/N=C(\N)NC(=O)C(C)(C)C)nc2c1` showed an inhibition of 79.9%. With `CCC(=O)NC(c1ccc(C)cc1)c1ccc2cccnc2c1O` (stereo unspecified) the inhibition was 31.4%. Compound `O=C(CCn1cnc(-c2ccccc2)c1-c1ccccc1)N/N=C/c1ccccc1O` has an inhibition of 94.1%. For `O=C(N/N=C\c1c(O)ccc2ccccc12)c1ccc(Cn2cccn2)o1`, the inhibition was 41.5%. `O=C(/C=C/Nc1ccccc1Br)c1ccccn1` gave an inhibition of 98.9%. `CCCC(=O)NC(c1ccc(N(C)C)cc1)c1ccc2cccnc2c1O` (stereo unspecified) gave an inhibition of 43.5%. For `O=C(N/N=C\c1c(O)ccc2ccccc12)c1cncc(Br)c1`, the inhibition was 79.5%. Work on `COc1ccc(C(NC(C)=O)c2ccc3cccnc3c2O)c(OC)c1` (stereo unspecified) yielded an inhibition of 50.2%. For `COC(=O)Cc1[nH]n(-c2nc3ccccc3s2)c(=O)c1C(C)=Nc1ccc(C)cc1`, the inhibition was 80.2%. `Cc1cc(C)c2nc(NNC(=O)c3ccc(S(=O)(=O)N4CC(C)CC(C)C4)cc3)sc2c1` (stereo unspecified) showed an inhibition of 95.6%.
